# Measured values reported in PMC4336329 (PLoS ONE, 2015).
# Hit rate of the full screen: of about 310,000 compounds, about 2,200 (0.71%) showed an effect of 50% or more. Effects have a minus sign here. The sample holds strong results, similar compounds and a random draw of the others, so the mix is not that of the screen.
# Biological target: human ether-à-go-go-related gene (hERG) potassium channel (human, UniProt Q12809)
# Assay: primary screen, population patch clamp on CHO cells stably expressing hERG; higher = less effect of the substance
# human ether-à-go-go-related gene (hERG) potassium channel, sequence (Q12809 whole entry, looked up): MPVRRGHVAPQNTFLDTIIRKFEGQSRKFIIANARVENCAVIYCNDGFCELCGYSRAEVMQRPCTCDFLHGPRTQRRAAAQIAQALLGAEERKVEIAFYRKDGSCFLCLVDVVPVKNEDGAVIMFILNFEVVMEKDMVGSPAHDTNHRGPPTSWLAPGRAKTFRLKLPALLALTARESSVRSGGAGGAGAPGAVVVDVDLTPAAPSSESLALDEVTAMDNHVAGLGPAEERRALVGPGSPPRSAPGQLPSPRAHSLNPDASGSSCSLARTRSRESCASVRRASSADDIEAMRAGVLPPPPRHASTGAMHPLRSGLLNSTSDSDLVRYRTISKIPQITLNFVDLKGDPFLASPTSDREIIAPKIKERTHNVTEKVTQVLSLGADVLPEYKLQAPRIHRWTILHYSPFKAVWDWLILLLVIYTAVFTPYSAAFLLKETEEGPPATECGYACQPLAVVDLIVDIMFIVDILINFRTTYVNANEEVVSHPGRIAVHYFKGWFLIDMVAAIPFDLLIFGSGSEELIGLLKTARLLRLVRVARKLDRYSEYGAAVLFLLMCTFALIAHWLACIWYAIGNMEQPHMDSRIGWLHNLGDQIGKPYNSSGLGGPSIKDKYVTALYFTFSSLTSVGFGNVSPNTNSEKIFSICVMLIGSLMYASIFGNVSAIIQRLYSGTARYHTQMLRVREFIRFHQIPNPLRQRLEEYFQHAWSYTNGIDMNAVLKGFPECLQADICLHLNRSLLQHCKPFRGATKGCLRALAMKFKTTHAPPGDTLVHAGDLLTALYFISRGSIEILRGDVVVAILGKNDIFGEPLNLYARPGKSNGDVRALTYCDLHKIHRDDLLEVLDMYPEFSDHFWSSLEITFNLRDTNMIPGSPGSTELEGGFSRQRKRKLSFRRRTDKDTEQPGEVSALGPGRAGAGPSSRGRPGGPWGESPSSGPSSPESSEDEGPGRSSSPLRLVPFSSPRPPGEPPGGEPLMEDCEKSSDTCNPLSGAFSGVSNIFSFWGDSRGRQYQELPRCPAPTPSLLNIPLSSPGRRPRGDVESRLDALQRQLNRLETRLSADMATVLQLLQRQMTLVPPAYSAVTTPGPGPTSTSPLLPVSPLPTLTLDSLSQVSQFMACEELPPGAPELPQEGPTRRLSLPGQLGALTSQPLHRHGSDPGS
row,SMILES,"hERG current change (%, negative = inhibition) at 1uM [%]"
1,CC(C)c1cc(C(=O)N2CCCC(N3CCN(c4ccc(F)cc4)CC3)C2)no1 (stereo not shown),-36.4
2,CCCc1cc(=O)oc2c(C)c(OCC(=O)NCCN3CCOCC3)ccc12,-6.02
3,Cc1ccc(CN2CCN(CC(=O)NCCCN3CCN(c4ccc(F)cc4)CC3)C2=O)cc1,-56.6
4,CC1CCc2c(sc(NC(=O)C(=O)NCc3ccco3)c2C#N)C1 (stereo not shown),-63.6
5,COc1cccc(-c2nc(CS(=O)(=O)CC(=O)NCCCN3CCN(C)CC3)c(C)o2)c1,11.2
6,Cc1cccc(NC(=O)CSCc2nc3c(nnn3Cc3ccc(F)cc3)c(=O)[nH]2)c1C,8.63
7,O=C(Cn1c2c(sc1=O)C1c3ccccc3OCC1CS2)Nc1ccc(Cl)cc1 (stereo not shown),9.64
8,COc1ccc(CCC(=O)N2CCN(C(=O)c3ccccc3)CC2)cc1,14.6
9,CCCNC(=O)C1CC(=O)N(c2ccc(OCC(=O)Nc3cccc(C)c3C)cc2)C1 (stereo not shown),11
10,CCN(CC)CCCN=Cc1c(O)n(Cc2ccccc2)c(=O)c2ccccc12,-77.3
11,CCn1cc(C2=NC(C)CO2)c2ccccc21 (stereo not shown),-0.637
12,CCCCn1c(N)c(N(C)C(=O)c2ccc(Br)o2)c(=O)[nH]c1=O,7.35
13,CCN(CC)CCCN(C(=O)c1cccs1)c1nc(-c2ccc(OC)cc2)cs1,-71.8
14,O=C(COc1nncc2ccccc12)NCCC1=CCCCC1,9.4
15,CCOc1ccc(CN2CCN(Cc3cccn3-c3cccnc3)CC2CCO)cc1 (stereo not shown),-86.3
16,Cc1ccc(C(=O)Nc2cccc(C(F)(F)F)c2)cc1NC(=O)c1csc(-c2ccncc2)n1,-17.1
17,O=C(CN1CCN(C(C(=O)Nc2ccc(Cl)cc2C(F)(F)F)c2ccccc2)CC1)NC1CC1 (stereo not shown),-50.1
18,O=C(COc1ccc2ccc(=O)oc2c1)Nc1nccs1,2.46
19,CCOC(=O)c1c(NC(=O)Cc2ccccc2)sc2c1CCN(CC)C2.Cl,-18.3
20,O=C(COc1ccc2ccccc2c1)N1CCN(C2CCN(Cc3ccccc3)CC2)CC1,-69.6
21,N#CCCN(CCN1CCCC1)S(=O)(=O)c1ccc(-c2ccc([N+](=O)[O-])cc2)cc1,-76.5
22,Cc1cccn2c(=O)c3cc(C(=O)NC4CCCC4)n(C)c3nc12,9.12
23,Cc1ccc(-n2c(-c3ccccc3)c[n+]3c2CCC3)cc1.[Br-],-2.23
24,Cl.Fc1ccccc1CNCCC(Cc1ccccc1)c1ccc2c(c1)OCO2 (stereo not shown),10.8
25,O=C(/C=C/c1ccco1)Nc1cccc(S(=O)(=O)N2CCOCC2)c1,-5.85
26,Cc1ccc(C2CCN(C(=O)Nc3ccccc3)C2)cc1 (stereo not shown),11.5
27,Cc1ccc(CN2CC(C(=O)Nc3ccc(F)c([N+](=O)[O-])c3)CC2=O)cc1 (stereo not shown),-1.97
28,Cc1ccc(Cl)cc1N1CCN(C(=O)c2cc3c(=O)[nH]c4ccccc4c3n2C)CC1,10.4

row,SMILES,"hERG current change (%, negative = inhibition) at 1uM [%]"
1,COc1ccc(C(=O)NC(=O)NC2(C(Cl)(Cl)Cl)OCCO2)cc1,8.1
2,COc1ccc(OC)c(CN2CCN(Cc3cc(=O)oc4cc(O)ccc34)CC2)c1,-67
3,CCOc1ccc(/C=N/NC(=O)c2cccc3ccccc23)c(OCC)c1,13.6
4,CCc1ccc(NC(=O)Nc2cc(C(=O)O)ccc2N2CC3CC(C2)c2cccc(=O)n2C3)cc1 (stereo not shown),19.5
5,O=C(CCSc1nc2ccccc2o1)N1CCOCC1,8.39
6,Clc1ccc(-c2nnc(NC3=NCCCCC3)o2)cc1,10
7,CCCCNC(=S)NNC(=O)c1cc(C2CC2)nc2ccccc12,13.2
8,Cc1[nH][nH]c(=O)c1C=NCc1cccnc1,14.3
9,Cc1ccc(C)c(CN2C(=O)CSc3ccc(C(=O)N4CCCC4)cc32)c1,5.65
10,COc1ccccc1C(=O)C1CCCN(C(=O)C2CCCC2)C1 (stereo not shown),8.68
11,COc1ccc(OCC(O)Cn2c(=N)n(Cc3ccccc3)c3ccccc32)cc1.Cl (stereo not shown),-76.6
12,COc1ccc(NC(=O)[C@@H](NC(=O)N2C[C@H]3C[C@@H](C2)c2cccc(=O)n2C3)C(C)C)cc1,8.5
13,COc1cccc(C2=NOC(C(=O)Nc3cccnc3Cl)C2)c1OC (stereo not shown),14.2
14,CCCc1nnc(SCC(=O)Nc2ccc(OC)cc2)n1N,11.1
15,CC(=O)Nc1ccc(OC(=O)c2cc3cc(Br)cc(Br)c3oc2=O)cc1,5.16
16,NC(=O)c1ccc(-c2nnn(CC(=O)N(C3CCCCC3)C3CCS(=O)(=O)C3)n2)cc1 (stereo not shown),9.79
17,CC(C)CCC(CCNCc1ccccn1)c1ccc2c(c1)OCO2.Cl (stereo not shown),-79.1
18,O=C(N1CCC(n2nc(-c3ccccc3)oc2=O)CC1)C1(c2ccc(Cl)cc2)CC1,7.63
19,Cc1ccc(Cn2cnc3ccccc32)cc1,13
20,CCOC(=O)C1(CC2CCCCO2)CCN(Cc2cn[nH]c2-c2cccc(F)c2)CC1 (stereo not shown),-27.2
21,CC(C)Sc1nnc(-c2ccc(S(=O)(=O)N3CCOCC3)cc2)n1C,7.81
22,N#Cc1ccc(-c2ccc(OCC3CNC(=O)O3)cc2)cc1 (stereo not shown),8.74
23,O=C(CC1CC2CCC1C2)NCCc1ccc(Cl)cc1 (stereo not shown),-0.305
24,Cc1ccc(NC(=O)c2cc(NC(=O)CCC(=O)O)ccc2N2CCCCC2)cc1,11.9
25,CSCC(C)N1CCC(CO)(CCc2ccccc2)CC1 (stereo not shown),13.9
26,C/C=C(\C)C(=O)NCCN1C2=NC[C@H](Cc3ccc(O)cc3)N2C[C@@H]1Cc1ccc(OC)cc1,10.6
27,CCCn1c(=O)c(C(=O)Nc2ccccc2C(=O)OCC)c(O)c2ccccc21,16.2
